Common to all, as to assay: DAPPL (digital affinity profiling via proximity ligation, sequencing); 10 mM Tris-HCl pH 7.5, 50 mM NaCl, 1 mM DTT, 4% glycerol, room temperature, 30 min; GST-TFs on glutathione beads, 16-mer random dsDNA library, 0.1% formaldehyde crosslink after washing; high values mean tight binding
Experiment [1] addresses T1, FEV (Homo sapiens, UniProt Q99581 1-238).
T1 sequence: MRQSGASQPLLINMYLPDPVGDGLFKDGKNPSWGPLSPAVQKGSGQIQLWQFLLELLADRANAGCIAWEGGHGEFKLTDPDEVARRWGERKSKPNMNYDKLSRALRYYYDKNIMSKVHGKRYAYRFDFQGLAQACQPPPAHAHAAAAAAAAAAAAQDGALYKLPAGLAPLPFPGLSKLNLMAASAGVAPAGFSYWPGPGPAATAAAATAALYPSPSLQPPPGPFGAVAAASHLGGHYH
The note with it: protein: recombinant; tags: N-terminal GST; dsDNA, one strand shown. In outline:
(§1)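 Human transcription factors fused to GST were expressed in yeast, captured on glutathione beads, given DNA barcodes and pooled with a GST-only negative control. Pools were incubated with 200 nmole of a 16-mer random double-stranded DNA library in Tris/NaCl/DTT/glycerol buffer at room temperature for 30 min. They were then washed, crosslinked with 0.1% formaldehyde, proximity-ligated (BsaI/T4 ligase, 1 h, 37 °C), PCR-amplified and sequenced on an Illumina NextSeq500. Binding signal is each 6-mer's read frequency for a factor divided by its frequency for the GST control.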

For experiment [2], the target named is ETV5 (Homo sapiens, UniProt P41161 1-510). The note with it: protein: recombinant; tags: N-terminal GST; dsDNA, one strand shown. The procedure, abridged:
as §1

Experiment [3] concerns the target HSF1 (Homo sapiens, UniProt Q00613 1-529). The note with it: protein: recombinant; tags: N-terminal GST; chain copies: 3; dsDNA, one strand shown. The procedure, abridged:
as §1

In experiment [4] the target is T2, SPIC (Homo sapiens, UniProt Q8N5J4 1-248).
T2 sequence: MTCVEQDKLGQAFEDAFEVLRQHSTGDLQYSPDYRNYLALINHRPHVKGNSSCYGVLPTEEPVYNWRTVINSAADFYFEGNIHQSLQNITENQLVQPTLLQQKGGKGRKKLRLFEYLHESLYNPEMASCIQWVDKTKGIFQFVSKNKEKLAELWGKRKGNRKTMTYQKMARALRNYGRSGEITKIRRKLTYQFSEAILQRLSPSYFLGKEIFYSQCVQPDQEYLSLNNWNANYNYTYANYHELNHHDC
The conditions noted are these: protein: recombinant; tags: N-terminal GST; dsDNA, one strand shown. The procedure, abridged: as §1

In experiment [5] the target is ELF4 (Homo sapiens, UniProt Q99607 1-663). The conditions noted are these: protein: recombinant; tags: N-terminal GST; dsDNA, one strand shown. In outline:
as §1

Experiment [6] has as its target T3, ELK4 (Homo sapiens, UniProt P28324-2 1-405).
T3 sequence: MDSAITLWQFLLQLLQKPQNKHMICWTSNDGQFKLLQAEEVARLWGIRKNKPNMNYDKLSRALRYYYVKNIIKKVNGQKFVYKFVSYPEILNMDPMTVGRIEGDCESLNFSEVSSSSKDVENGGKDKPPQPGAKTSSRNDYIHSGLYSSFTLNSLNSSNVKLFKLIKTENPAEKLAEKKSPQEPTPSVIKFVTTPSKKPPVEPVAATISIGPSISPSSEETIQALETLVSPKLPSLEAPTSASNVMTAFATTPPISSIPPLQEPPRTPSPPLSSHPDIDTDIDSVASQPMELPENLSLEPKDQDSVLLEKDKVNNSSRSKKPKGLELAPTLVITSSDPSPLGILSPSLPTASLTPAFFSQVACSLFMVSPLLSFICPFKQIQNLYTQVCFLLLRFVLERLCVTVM
The conditions noted are these: protein: recombinant; tags: N-terminal GST; dsDNA, one strand shown. The procedure, abridged: as §1

Experiment [7] concerns the target T4, ETV2 (Homo sapiens, UniProt O00321 1-342).
T4 sequence: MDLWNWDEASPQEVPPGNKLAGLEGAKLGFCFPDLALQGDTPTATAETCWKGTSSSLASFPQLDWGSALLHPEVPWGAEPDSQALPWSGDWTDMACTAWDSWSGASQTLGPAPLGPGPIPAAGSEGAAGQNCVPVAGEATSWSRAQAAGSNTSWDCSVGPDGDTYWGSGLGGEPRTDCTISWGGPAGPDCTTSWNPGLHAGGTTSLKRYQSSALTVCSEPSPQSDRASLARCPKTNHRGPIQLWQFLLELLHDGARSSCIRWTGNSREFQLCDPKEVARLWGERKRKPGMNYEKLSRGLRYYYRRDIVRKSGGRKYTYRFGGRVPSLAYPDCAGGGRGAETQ
The conditions noted are these: protein: recombinant; tags: N-terminal GST; dsDNA, one strand shown. The procedure, abridged:
as §1

The target in experiment [8] is T5, ELF3 (Homo sapiens, UniProt P78545 1-371).
T5 sequence: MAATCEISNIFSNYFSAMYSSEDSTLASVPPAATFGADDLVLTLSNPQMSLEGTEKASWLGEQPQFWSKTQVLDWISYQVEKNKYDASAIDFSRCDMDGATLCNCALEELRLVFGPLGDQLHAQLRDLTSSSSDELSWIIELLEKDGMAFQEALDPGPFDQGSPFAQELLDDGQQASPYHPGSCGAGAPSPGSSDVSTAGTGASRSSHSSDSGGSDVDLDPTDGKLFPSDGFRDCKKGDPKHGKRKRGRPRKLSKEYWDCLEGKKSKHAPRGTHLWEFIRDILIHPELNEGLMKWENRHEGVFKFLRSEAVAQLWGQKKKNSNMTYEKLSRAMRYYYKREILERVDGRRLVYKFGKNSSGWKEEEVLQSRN
The note with it: protein: recombinant; tags: N-terminal GST; dsDNA, one strand shown. In outline:
as §1

Experiment [9] has as its target CRX (Homo sapiens, UniProt O43186 1-299). The note with it: protein: recombinant; tags: N-terminal GST; dsDNA, one strand shown. The procedure, abridged: as §1
In experiment [10] the target is ETV1 (Homo sapiens, UniProt P50549 1-477). The conditions noted are these: protein: recombinant; tags: N-terminal GST; dsDNA, one strand shown. In outline:
as §1

The target in experiment [11] is T6, ERF (Homo sapiens, UniProt P50548 1-548).
T6 sequence: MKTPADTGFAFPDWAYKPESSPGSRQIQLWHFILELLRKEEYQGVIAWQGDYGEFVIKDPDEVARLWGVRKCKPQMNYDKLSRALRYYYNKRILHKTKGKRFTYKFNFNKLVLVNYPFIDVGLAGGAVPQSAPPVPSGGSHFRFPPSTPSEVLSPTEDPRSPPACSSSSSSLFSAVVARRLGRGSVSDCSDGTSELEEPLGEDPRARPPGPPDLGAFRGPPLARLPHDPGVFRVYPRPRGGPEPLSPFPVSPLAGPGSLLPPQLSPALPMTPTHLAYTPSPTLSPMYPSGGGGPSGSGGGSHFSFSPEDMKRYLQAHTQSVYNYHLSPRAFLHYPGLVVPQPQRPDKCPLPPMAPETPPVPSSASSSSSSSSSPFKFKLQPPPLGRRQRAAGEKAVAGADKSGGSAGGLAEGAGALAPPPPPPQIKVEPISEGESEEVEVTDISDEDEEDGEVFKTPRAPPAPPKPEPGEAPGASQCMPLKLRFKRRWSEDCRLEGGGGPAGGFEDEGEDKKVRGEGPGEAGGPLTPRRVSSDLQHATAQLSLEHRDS
The note with it: protein: recombinant; tags: N-terminal GST; dsDNA, one strand shown. The procedure, abridged: as §1

In experiment [12] the target is T7, ETV3L (Homo sapiens, UniProt Q6ZN32 1-361).
T7 sequence: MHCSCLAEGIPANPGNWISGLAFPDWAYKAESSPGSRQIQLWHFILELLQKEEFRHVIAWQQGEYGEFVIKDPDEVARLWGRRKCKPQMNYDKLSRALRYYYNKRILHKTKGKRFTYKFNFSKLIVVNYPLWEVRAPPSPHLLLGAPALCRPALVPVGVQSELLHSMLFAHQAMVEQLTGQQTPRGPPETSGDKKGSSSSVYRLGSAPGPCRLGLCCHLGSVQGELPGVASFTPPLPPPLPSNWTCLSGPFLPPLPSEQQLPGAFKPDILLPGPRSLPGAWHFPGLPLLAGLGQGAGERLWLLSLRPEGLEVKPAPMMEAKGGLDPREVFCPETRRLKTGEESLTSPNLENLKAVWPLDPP
The note with it: protein: recombinant; tags: N-terminal GST; dsDNA, one strand shown. The procedure, abridged:
as §1

The target of experiment [13] is T8, ETS2 (Homo sapiens, UniProt P15036 1-469).
T8 sequence: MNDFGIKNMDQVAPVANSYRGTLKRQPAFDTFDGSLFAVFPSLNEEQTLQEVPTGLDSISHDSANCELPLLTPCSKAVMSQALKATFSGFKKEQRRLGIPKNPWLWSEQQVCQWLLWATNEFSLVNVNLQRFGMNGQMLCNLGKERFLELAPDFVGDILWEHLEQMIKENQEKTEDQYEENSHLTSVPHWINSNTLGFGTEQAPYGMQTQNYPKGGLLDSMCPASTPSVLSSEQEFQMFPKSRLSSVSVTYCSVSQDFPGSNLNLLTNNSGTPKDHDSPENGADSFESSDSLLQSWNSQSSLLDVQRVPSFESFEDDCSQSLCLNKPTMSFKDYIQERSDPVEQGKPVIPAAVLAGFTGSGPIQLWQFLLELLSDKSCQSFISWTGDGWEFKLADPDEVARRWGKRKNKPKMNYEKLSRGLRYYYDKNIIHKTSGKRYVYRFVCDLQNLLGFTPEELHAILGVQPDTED
The conditions noted are these: protein: recombinant; tags: N-terminal GST; dsDNA, one strand shown. In outline: as §1

Experiment [14] has as its target T9, SPDEF (Homo sapiens, UniProt O95238 1-335).
T9 sequence: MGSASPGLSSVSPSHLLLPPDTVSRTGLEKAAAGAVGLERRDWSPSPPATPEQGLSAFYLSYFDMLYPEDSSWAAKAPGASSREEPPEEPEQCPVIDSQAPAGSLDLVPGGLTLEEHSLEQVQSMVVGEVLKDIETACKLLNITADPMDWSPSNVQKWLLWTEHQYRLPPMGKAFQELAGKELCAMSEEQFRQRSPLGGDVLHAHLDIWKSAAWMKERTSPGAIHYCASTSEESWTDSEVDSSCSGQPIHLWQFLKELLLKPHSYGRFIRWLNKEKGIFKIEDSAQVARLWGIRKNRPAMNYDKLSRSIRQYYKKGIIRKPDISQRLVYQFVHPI
The note with it: protein: recombinant; tags: N-terminal GST; dsDNA, one strand shown. In outline: as §1

The target of experiment [15] is T10, ETV7 (Homo sapiens, UniProt Q9Y603 1-341).
T10 sequence: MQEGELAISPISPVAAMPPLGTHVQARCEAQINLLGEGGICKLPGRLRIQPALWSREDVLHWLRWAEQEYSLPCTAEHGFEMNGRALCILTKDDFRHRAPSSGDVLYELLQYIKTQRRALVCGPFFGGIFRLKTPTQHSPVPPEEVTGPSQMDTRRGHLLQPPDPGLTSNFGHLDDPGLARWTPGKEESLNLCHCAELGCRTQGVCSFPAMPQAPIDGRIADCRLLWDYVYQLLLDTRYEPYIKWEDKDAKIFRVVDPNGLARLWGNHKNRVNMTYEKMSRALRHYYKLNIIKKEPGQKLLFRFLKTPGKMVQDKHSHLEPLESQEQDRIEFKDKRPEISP
The conditions noted are these: protein: recombinant; tags: N-terminal GST; dsDNA, one strand shown. The procedure, abridged: as §1

The target in experiment [16] is T11, ELF5 (Homo sapiens, UniProt Q9UKW6-2 1-255).
T11 sequence: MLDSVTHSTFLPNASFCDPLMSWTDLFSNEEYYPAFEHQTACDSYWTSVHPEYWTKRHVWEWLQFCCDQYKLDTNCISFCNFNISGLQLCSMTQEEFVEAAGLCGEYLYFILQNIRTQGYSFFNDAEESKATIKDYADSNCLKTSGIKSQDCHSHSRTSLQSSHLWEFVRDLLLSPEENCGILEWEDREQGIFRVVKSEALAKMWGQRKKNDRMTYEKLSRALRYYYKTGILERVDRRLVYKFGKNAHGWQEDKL
The conditions noted are these: protein: recombinant; tags: N-terminal GST; dsDNA, one strand shown. The procedure, abridged:
as §1

The target of experiment [17] is T12, ETV3 (Homo sapiens, UniProt P41162-2 1-143).
T12 sequence: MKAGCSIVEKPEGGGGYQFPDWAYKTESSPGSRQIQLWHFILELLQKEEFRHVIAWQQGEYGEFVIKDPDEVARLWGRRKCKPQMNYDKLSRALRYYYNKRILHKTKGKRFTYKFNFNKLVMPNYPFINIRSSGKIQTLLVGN
The conditions noted are these: protein: recombinant; tags: N-terminal GST; dsDNA, one strand shown. The procedure, abridged:
as §1

Experiment [18] addresses ETV6 (Homo sapiens, UniProt P41212 1-452). The conditions noted are these: protein: recombinant; tags: N-terminal GST; dsDNA, one strand shown. In outline:
as §1

From publication PMC7862700, “An all-to-all approach to the identification of sequence-specific readers for epigenetic DNA modifications on cytosine” come the findings set out here.

Chain of HSF1 (Q00613 whole entry): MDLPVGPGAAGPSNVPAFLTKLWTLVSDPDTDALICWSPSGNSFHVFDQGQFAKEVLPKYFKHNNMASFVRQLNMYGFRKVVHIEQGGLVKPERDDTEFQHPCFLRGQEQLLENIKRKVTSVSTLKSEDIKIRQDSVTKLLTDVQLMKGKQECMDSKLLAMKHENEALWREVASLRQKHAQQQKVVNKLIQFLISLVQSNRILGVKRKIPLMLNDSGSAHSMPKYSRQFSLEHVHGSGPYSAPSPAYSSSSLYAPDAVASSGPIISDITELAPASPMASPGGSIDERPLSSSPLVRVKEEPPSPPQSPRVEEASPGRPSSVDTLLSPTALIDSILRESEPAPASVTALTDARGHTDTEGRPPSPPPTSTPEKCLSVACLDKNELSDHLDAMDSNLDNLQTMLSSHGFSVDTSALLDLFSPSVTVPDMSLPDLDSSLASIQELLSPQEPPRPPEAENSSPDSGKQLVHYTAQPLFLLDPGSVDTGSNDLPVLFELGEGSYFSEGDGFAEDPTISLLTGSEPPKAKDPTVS
Chain of ETV6 (P41212 whole entry): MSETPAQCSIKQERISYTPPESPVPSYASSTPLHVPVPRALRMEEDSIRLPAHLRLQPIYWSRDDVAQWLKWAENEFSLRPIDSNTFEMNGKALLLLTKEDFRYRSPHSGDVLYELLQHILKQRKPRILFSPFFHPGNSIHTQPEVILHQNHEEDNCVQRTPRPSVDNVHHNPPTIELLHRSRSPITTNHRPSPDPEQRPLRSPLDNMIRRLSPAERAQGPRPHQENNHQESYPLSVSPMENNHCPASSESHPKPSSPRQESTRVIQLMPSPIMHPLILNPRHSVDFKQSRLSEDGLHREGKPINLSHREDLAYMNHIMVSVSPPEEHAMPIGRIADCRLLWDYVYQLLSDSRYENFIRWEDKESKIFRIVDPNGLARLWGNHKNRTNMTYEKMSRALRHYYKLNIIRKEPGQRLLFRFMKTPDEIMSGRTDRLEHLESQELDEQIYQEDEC
Chain of ELF4 (Q99607 whole entry): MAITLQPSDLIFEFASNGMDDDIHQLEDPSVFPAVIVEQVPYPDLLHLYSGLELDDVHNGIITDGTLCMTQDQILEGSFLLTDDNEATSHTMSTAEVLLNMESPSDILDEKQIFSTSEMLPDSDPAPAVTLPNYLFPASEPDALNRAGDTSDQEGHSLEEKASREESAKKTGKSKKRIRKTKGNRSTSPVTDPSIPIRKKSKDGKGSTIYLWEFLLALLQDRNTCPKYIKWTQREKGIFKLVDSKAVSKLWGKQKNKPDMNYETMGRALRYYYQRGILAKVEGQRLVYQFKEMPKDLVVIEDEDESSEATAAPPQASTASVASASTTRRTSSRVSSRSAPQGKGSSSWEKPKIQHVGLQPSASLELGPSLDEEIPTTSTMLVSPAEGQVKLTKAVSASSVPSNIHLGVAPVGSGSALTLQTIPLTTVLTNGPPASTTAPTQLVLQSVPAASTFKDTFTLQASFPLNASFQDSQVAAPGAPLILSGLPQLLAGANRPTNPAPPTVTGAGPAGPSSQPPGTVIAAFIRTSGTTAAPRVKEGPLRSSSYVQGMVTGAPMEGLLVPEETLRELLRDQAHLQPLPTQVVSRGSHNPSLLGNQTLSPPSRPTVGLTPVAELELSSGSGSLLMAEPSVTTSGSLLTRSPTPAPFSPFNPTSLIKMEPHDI
Chain of ETV5 (P41161 whole entry): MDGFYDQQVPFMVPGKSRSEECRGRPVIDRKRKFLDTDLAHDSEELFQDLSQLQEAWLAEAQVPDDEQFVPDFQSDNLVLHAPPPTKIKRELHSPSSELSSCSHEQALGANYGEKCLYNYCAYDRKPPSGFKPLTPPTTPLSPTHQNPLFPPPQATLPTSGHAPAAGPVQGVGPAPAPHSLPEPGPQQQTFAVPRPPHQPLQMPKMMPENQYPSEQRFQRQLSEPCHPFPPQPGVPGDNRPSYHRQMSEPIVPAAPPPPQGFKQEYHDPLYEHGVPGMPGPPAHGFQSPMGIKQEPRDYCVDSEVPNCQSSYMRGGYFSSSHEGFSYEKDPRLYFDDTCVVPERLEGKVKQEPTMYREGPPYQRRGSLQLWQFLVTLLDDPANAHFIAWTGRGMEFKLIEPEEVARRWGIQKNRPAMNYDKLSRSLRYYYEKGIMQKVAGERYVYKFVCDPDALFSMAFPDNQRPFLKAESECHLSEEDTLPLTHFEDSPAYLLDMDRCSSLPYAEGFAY
Chain of ETV1 (P50549 whole entry): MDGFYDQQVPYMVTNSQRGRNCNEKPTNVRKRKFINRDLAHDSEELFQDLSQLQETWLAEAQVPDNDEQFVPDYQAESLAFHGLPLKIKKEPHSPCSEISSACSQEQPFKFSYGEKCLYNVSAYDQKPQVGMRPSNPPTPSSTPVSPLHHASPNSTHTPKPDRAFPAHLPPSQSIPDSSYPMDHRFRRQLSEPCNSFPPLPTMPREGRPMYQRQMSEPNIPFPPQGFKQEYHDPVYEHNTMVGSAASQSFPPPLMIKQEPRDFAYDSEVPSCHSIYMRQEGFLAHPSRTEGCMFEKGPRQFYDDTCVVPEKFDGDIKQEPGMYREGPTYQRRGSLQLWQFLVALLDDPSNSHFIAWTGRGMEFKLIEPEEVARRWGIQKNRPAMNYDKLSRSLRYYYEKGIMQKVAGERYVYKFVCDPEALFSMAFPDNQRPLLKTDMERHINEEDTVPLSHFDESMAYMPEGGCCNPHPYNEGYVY
Chain of CRX (O43186 whole entry): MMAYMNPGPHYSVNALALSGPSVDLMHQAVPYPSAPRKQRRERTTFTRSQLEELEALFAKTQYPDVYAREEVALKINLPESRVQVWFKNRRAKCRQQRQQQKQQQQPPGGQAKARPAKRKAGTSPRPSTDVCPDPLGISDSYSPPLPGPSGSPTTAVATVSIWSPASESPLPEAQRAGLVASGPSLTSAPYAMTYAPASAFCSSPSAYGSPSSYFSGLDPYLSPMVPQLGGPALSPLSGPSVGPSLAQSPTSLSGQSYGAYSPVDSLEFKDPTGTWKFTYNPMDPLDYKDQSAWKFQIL

With TTATTT, the binding signal in experiment [1] was 1.41 fold enrichment (6-mer frequency, TF over GST control); in experiment [2], 1.47 fold enrichment (6-mer frequency, TF over GST control); in experiment [3] it was 1.64 fold enrichment (6-mer frequency, TF over GST control); in experiment [4], 1.48 fold enrichment (6-mer frequency, TF over GST control); in experiment [5] it was 1.32 fold enrichment (6-mer frequency, TF over GST control); in experiment [6], 1.43 fold enrichment (6-mer frequency, TF over GST control). Further, the binding signal was 1.26 fold enrichment (6-mer frequency, TF over GST control) in experiment [7]; 1.55 fold enrichment (6-mer frequency, TF over GST control) in [8]; 2.43 fold enrichment (6-mer frequency, TF over GST control) in experiment [9]; 1.52 fold enrichment (6-mer frequency, TF over GST control) in experiment [10]; 1.26 fold enrichment (6-mer frequency, TF over GST control) in [11]; 1.38 fold enrichment (6-mer frequency, TF over GST control) in experiment [12]. The binding signal in experiment [13] is 1.41 fold enrichment (6-mer frequency, TF over GST control); in experiment [14], 1.19 fold enrichment (6-mer frequency, TF over GST control); in experiment [15], 1.46 fold enrichment (6-mer frequency, TF over GST control); in [16], 1.43 fold enrichment (6-mer frequency, TF over GST control); in [17], 1.41 fold enrichment (6-mer frequency, TF over GST control); in experiment [18], 1.4 fold enrichment (6-mer frequency, TF over GST control).
